# Screening data from PubChem BioAssay.
# IDE exosite inh: exo-site inhibitors of human IDE, primary screen, biochemical, fluorescence anisotropy, probe displacement; Insulin-degrading enzyme (Homo sapiens), P14735; purified IDE, FL-6b probe fluorescence polarization; hits give low values; z-score at 20 µM; actives 6.3% (n = 17,000); AID 1259349, 2017;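 active = z-score of -3 or lower, meaning strong loss of probe binding signal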;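 also: His-tagged human IDE residues 42-1019 made in E. coli with 30 nM FL-6b probe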
# Target sequence (P14735 42-1019 limits assumed): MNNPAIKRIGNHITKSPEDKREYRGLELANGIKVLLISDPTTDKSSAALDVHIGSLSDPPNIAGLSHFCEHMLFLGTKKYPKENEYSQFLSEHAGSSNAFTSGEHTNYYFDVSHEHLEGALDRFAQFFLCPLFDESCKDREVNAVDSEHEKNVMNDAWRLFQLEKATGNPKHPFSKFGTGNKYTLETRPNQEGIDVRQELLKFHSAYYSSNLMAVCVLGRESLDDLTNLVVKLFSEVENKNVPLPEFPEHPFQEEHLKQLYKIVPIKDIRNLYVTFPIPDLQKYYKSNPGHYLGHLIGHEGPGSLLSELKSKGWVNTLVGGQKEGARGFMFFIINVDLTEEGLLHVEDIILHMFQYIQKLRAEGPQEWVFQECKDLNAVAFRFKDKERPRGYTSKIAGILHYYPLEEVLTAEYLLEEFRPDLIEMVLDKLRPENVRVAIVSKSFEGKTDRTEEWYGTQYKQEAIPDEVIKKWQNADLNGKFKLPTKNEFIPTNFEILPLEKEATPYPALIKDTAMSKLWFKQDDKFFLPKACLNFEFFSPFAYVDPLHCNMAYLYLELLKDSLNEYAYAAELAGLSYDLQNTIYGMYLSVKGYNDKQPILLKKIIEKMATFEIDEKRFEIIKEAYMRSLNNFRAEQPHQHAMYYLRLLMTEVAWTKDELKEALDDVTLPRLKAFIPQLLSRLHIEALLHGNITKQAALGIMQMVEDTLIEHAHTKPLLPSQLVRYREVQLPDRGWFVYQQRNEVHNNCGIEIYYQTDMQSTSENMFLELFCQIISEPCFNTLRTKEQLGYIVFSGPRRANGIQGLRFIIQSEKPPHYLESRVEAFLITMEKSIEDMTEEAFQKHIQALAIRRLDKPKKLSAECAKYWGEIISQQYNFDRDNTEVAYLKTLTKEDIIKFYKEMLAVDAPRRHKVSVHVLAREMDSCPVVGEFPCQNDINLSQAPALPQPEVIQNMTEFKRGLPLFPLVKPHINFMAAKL
# The depositor's hits bear a star; ! = not active in a repeat. This is one part of a sample in which hits are shown more often than they occur.
SMILES,IDE exosite inh
COc1ccc(-c2ccc([C@@H]3[C@H]4CN(CC5CCOCC5)CCCCN4[C@H]3CO)cc2)cc1,0.21
OC[C@@H]1[C@H](c2ccc(-c3cccnc3)cc2)[C@@H]2CN(CC3CC3)CCCCN12,1.1
O=C(C1CCOCC1)N1CC(=O)N2[C@@H](CO)[C@@H](c3ccc(Br)cc3)[C@@H]2C1,1.4
O=C1CN(S(=O)(=O)c2ccccc2)C[C@H]2[C@H](c3ccc(C#Cc4ccccc4)cc3)[C@@H](CO)N12,1.3
CS(=O)(=O)N1CCCCN2[C@H](C1)[C@@H](c1ccc(C#Cc3ccccn3)cc1)[C@@H]2CO,-3.3*
O=C(NC1CCCCC1)N1CC(=O)N2[C@H](CO)[C@@H](c3ccc(-c4ccncc4)cc3)[C@H]2C1,-0.66
COc1ccccc1-c1ccc([C@H]2[C@@H](C#N)N(C(=O)CN(C)C)[C@H]2CO)cc1,-3.7*
C[C@@H](O)C#Cc1ccc([C@H]2[C@@H](CO)N3CCCCN(C(=O)c4ccc(F)cc4)C[C@@H]23)cc1,3.3
CC(C)C#Cc1ccc([C@H]2[C@H]3CN(C(=O)C4CCCCC4)CC(=O)N3[C@H]2CO)cc1,1.5
C(=C\c1ccc(C2[C@@H]3CN(Cc4nccs4)C[C@H]2N3)cc1)/c1ccccc1 (stereo partly drawn),-2.4
CC(=O)N1CC(=O)N2[C@H](C1)[C@H](c1ccc(-c3ccc(C)cc3)cc1)[C@@H]2CO,0.6
O=C(NC1CCCC1)N1CC(=O)N2[C@@H](CO)[C@H](c3ccc(/C=C/c4ccccc4)cc3)[C@@H]2C1,-6.5*
COCCN(C[C@@H]1N[C@@H](CO)[C@@H]1c1ccc(-c2cccnc2)cc1)C(C)=O,1.8
O=C([C@H]1[C@H](CO)[C@H]2Cn3c(cccc3=O)[C@H]2N1C(=O)CC1CC1)N1CCc2ccccc2C1,0.53
CCCNC(=O)N1CCC2(CC1)CN(Cc1cccc(OC)c1)[C@@H](CO)c1[nH]c3cc(OC)ccc3c12,-3.1*
O=C(C1CCOCC1)N1CC(=O)N2[C@@H](CO)[C@@H](c3ccc(C#CCc4ccccc4)cc3)[C@@H]2C1,-1.1
O=C(NC[C@@H]1[C@@H](c2ccccc2)[C@@H](CO)N1CC1CCCC1)C1CC1,0.85
COc1cccc(NC(=O)Nc2ccc3c(c2)C(=O)N(C)C[C@@H](OC)[C@H](C)CN[C@H](C)CO3)c1,0.55
Cc1ccccc1S(=O)(=O)N1CCCCN2[C@H](CO)[C@@H](c3ccc(-c4cccnc4)cc3)[C@H]2C1,-0.049
Cc1cccc(-c2ccc([C@H]3[C@H]4CN(Cc5ccncc5)CCCCN4[C@H]3CO)cc2)c1,-5*
Cc1ccccc1S(=O)(=O)N1CCCCN2[C@@H](CO)[C@@H](c3ccc(-c4cccnc4)cc3)[C@@H]2C1,-14*
Cc1ccc(-c2ccc([C@@H]3[C@@H](CO)N4C(=O)CN(C(=O)CN5CCOCC5)C[C@@H]34)cc2)cc1,-1.4
COc1cccc(-c2ccc([C@H]3[C@@H](CO)N4C(=O)CN(C(=O)C5CCC5)C[C@@H]34)cc2)c1,-7*
COc1ccc(-c2ccc([C@H]3[C@H](CO)N4C(=O)CN(C(=O)C5CCOCC5)C[C@@H]34)cc2)cc1,-1.1
C/C=C/c1ccccc1[C@H]1[C@@H](C#N)N(c2nc(CC)cs2)[C@H]1CO,0.49
SMILES,IDE exosite inh
COCC#Cc1ccc([C@H]2[C@H]3CN(C(=O)NC4CCCC4)CCCCN3[C@H]2CO)cc1,-0.15
COc1ccc(C#Cc2ccc([C@H]3[C@@H](CO)N4CCCCN(C(=O)Nc5ccccc5F)C[C@@H]34)cc2)cc1,1.7
COCC#Cc1ccc([C@H]2[C@H](CO)N3C(=O)CN(C(=O)Nc4cc(F)ccc4F)C[C@@H]23)cc1,-0.88
CN1CCCCN2[C@H](C1)[C@H](c1ccc(Br)cc1)[C@@H]2CO,2.1
CS(=O)(=O)N1[C@@H](C#N)[C@H](c2ccc(-c3ccccc3F)cc2)[C@@H]1CO,-5.2*
CCCNC(=O)N1[C@H](C#N)[C@@H](c2ccc(/C=C/c3ccccc3)cc2)[C@H]1CO,0.86
O=C(NC1CCCCC1)N1CC(=O)N2[C@H](C1)[C@H](c1ccc(-c3ccncc3)cc1)[C@@H]2CO,-0.15
O=C(Cc1cccnc1)N1CC(=O)N2[C@H](C1)[C@H](c1ccc(-c3cccc(F)c3)cc1)[C@@H]2CO,-1.9
CCC(=O)N1CCCCN2[C@H](C1)[C@@H](c1ccc(-c3cccc(C#N)c3)cc1)[C@@H]2CO,0.36
COc1ccc(-c2ccc([C@@H]3[C@@H](C#N)N(C(=O)C4CCCC4)[C@H]3CO)cc2)cc1,0.9
CCC(=O)N1CCCCN2[C@@H](CO)[C@@H](c3ccc(C#Cc4ccccc4)cc3)[C@@H]2C1,-7.7*
O=C(c1ccccn1)N1CC[C@@H]2[C@H]1c1cc(Br)ccc1N[C@@H]2CO,2.7
N#C[C@@H]1[C@H](c2ccccc2)[C@H](CO)N1C(=O)c1ccc2c(c1)OCO2,-0.23
COc1ccccc1C#Cc1ccc([C@H]2[C@H](CO)N3CCCCN(S(C)(=O)=O)C[C@@H]23)cc1,-8.1*
C[C@H](CO)N1C[C@H](C)[C@@H](CN(C)Cc2ccc(C(=O)O)cc2)OCCCC[C@H](C)Oc2ccc(N(C)C)cc2C1=O,-0.52
COc1ccc(C#Cc2ccc([C@H]3[C@H](CO)N4CCCCN(C(=O)Nc5ccccc5F)C[C@@H]34)cc2)cc1,2.3
CN1C(=O)c2cc(NC(=O)Cc3cccs3)ccc2OC[C@H]2O[C@H](CC(=O)NCCc3ccncc3)CC[C@H]21,-1.5
C[C@H]1CN([C@@H](C)CO)C(=O)c2c(c3ccccc3n2C)-c2ccccc2CO[C@@H]1CN(C)Cc1cccc(C(F)(F)F)c1,-0.45
CCCNC(=O)C[C@H]1CC[C@@H]2[C@H](COC[C@@H](O)CN2Cc2ccncc2)O1,-0.15
O=C(c1cnccn1)N1CC(=O)N2[C@H](CO)[C@@H](c3ccc(/C=C/c4ccccc4)cc3)[C@@H]2C1,-5.5*
CN(C)CC(=O)N1[C@H](C#N)[C@@H](c2ccc(-c3ccccc3F)cc2)[C@H]1CO,0.21
O=C(c1cccnc1)N1CCCCN2[C@@H](CO)[C@@H](c3ccc(C#Cc4cccnc4)cc3)[C@@H]2C1,0.38
COc1cccc(-c2ccc([C@@H]3[C@H]4CNCC(=O)N4[C@H]3CO)cc2)c1,-2.3
COc1ccc(-c2ccc(C3[C@@H]4CN(C(=O)c5cnccn5)C[C@H]3N4)cc2)cc1 (stereo partly drawn),0.24
CCCC#Cc1ccc([C@@H]2[C@H](C#N)N(C(=O)C3CC3)[C@H]2CO)cc1,0.95
CC(C)C#Cc1ccc([C@@H]2[C@@H](CO)N3C(=O)CN(C(=O)c4ccccn4)C[C@H]23)cc1,2.7
C[C@@H]1CN([C@H](C)CO)C(=O)c2cc(N(C)C)ccc2O[C@@H]1CN(C)Cc1ccc(Oc2ccccc2)cc1,-2.3
CO[C@H]1CN(C)C(=O)c2cc(NC(=O)c3cnccn3)ccc2OC[C@H](C)NC[C@@H]1C,0.051
C/C=C/c1ccc(C2[C@H]3CNC[C@@H]2N3Cc2cccc(C(F)(F)F)c2)cc1 (stereo partly drawn),1.3
